Numbering of substitutions follows the chain as printed.

Assay in all cases: PBM; 200 nM protein, PBS
What all share (details): dsDNA, one strand shown

Assay [1] concerns the target CRX (Homo sapiens, UniProt O43186 26-111).
In assay [2] the target is T1, VENTX (Homo sapiens, UniProt O95231 78-163, R121Q).
T1 sequence: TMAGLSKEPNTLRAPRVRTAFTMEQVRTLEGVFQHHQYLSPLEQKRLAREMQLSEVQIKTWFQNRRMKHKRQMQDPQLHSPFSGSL

Assay [3] deals with T2, VENTX (Homo sapiens, UniProt O95231 78-163, Y115F).
T2 sequence: T1 sequence with Y38F, Q44R

For assay [4], the target named is CRX (Homo sapiens, UniProt O43186 26-111, E42D).
In a further assay the target is PITX2 (Homo sapiens, UniProt Q99697 72-157).
Assay [5] addresses CRX (Homo sapiens, UniProt O43186 26-111, R41L).
Assay [6] addresses HOXC9 (Homo sapiens, UniProt P31274 178-260, K195R).
The target in assay [7] is ALX4 (Homo sapiens, UniProt Q9H161 200-286).
The target of assay [8] is ALX4 (Homo sapiens, UniProt Q9H161 200-286, Q225E).
Assay [9] concerns the target HOXC9 (Homo sapiens, UniProt P31274 178-260).
For assay [10], the target named is HOXC9 (Homo sapiens, UniProt P31274 178-260, R193K).
Assay [11] has as its target HOXC9 (Homo sapiens, UniProt P31274 178-260, R222W).
In assay [12] the target is T3, SIX6 (Homo sapiens, UniProt O95475 114-200, L167I).
T3 sequence: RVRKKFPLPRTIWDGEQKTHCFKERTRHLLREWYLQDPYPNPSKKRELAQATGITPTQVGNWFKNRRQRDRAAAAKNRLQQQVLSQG

For assay [13], the target named is T4, VENTX (Homo sapiens, UniProt O95231 78-163).
T4 sequence: T1 sequence with Q44R

Assay [14] addresses T5, SIX6 (Homo sapiens, UniProt O95475 114-200, L143V).
T5 sequence: T3 sequence with L30V, I54L

Assay [15] concerns the target HOXC10 (Homo sapiens, UniProt Q9NYD6 254-340).
The target of assay [16] is T6, SIX6 (Homo sapiens, UniProt O95475 114-200, H141N).
T6 sequence: T3 sequence with H28N, I54L

For assay [17], the target named is T7, SIX6 (Homo sapiens, UniProt O95475 114-200, T165P).
T7 sequence: T3 sequence with T52P, I54L

Assay [18] has as its target T8, SIX6 (Homo sapiens, UniProt O95475 114-200, L167M).
T8 sequence: T3 sequence with I54M

For assay [19], the target named is T9, SIX6 (Homo sapiens, UniProt O95475 114-200, L143M).
T9 sequence: T3 sequence with L30M, I54L

The target in assay [20] is T10, SIX6 (Homo sapiens, UniProt O95475 114-200, L143I).
T10 sequence: T3 sequence with L30I, I54L

Assay [21] addresses T11, SIX6 (Homo sapiens, UniProt O95475 114-200, T165G).
T11 sequence: T3 sequence with T52G, I54L

Assay [22] concerns the target T12, SIX6 (Homo sapiens, UniProt O95475 114-200, T139Q).
T12 sequence: T3 sequence with T26Q, I54L

Assay [23] has as its target MSX2 (Homo sapiens, UniProt P35548 130-214, R199I).
Assay [24] addresses T13, SIX6 (Homo sapiens, UniProt O95475 114-200, T165A).
T13 sequence: T3 sequence with T52A, I54L

For assay [25], the target named is HOXC10 (Homo sapiens, UniProt Q9NYD6 254-340, K271E).
The target in assay [26] is MSX2 (Homo sapiens, UniProt P35548 130-214).
Assay [27] addresses T14, SIX6 (Homo sapiens, UniProt O95475 114-200, L167V).
T14 sequence: T3 sequence with I54V

In assay [28] the target is T15, SIX6 (Homo sapiens, UniProt O95475 114-200).
T15 sequence: T3 sequence with I54L

Assay [29] has as its target T16, SIX6 (Homo sapiens, UniProt O95475 114-200, T165I).
T16 sequence: T3 sequence with T52I, I54L

Assay [30] has as its target MSX2 (Homo sapiens, UniProt P35548 130-214, F161Y).
The target in assay [31] is ALX1 (Homo sapiens, UniProt Q15699 118-204, L144V).
Assay [32] concerns the target ALX1 (Homo sapiens, UniProt Q15699 118-204, L144R).
In assay [33] the target is ALX1 (Homo sapiens, UniProt Q15699 118-204).
The next assay has as its target T17, NKX2-6 (Homo sapiens, UniProt A6NCS4 118-204, R150C).
T17 sequence: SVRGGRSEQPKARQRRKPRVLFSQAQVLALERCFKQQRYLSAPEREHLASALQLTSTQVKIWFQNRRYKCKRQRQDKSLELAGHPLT

The target in assay [34] is HOXA4 (Homo sapiens, UniProt Q00056 201-287, W262R).
Assay [35] addresses PRRX1 (Homo sapiens, UniProt P54821 80-166, F113S).
Assay [36] has as its target HOXA4 (Homo sapiens, UniProt Q00056 201-287, R217L).
Assay [37] concerns the target HOXA4 (Homo sapiens, UniProt Q00056 201-287).
For assay [38], the target named is HOXA4 (Homo sapiens, UniProt Q00056 201-287, W262F).
Assay [39] addresses PRRX1 (Homo sapiens, UniProt P54821 80-166).

Sequence of CRX (Homo sapiens, UniProt O43186 26-111, R41L) (O43186 26-111 R41L): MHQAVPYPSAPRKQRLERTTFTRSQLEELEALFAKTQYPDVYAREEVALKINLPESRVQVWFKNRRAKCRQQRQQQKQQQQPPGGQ
Sequence of HOXC9 (Homo sapiens, UniProt P31274 178-260, K195R) (P31274 178-260 K195R): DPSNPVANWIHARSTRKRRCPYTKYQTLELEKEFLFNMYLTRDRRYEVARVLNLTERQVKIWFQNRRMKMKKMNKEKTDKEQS
Sequence of CRX (Homo sapiens, UniProt O43186 26-111) (O43186 26-111): as the sequence (O43186 26-111 R41L) above, with L16R counted along it
Sequence of HOXC9 (Homo sapiens, UniProt P31274 178-260, R193K) (P31274 178-260 R193K): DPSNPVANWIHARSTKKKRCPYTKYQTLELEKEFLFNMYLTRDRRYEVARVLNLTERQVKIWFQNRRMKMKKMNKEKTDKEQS
Sequence of CRX (Homo sapiens, UniProt O43186 26-111, E42D) (O43186 26-111 E42D): as the sequence (O43186 26-111 R41L) above, with L16R, E17D counted along it
Sequence of HOXC9 (Homo sapiens, UniProt P31274 178-260) (P31274 178-260): as the sequence (P31274 178-260 R193K) above, with K16R counted along it
Sequence of HOXC9 (Homo sapiens, UniProt P31274 178-260, R222W) (P31274 178-260 R222W): as the sequence (P31274 178-260 R193K) above, with K16R, R45W counted along it
Sequence of MSX2 (Homo sapiens, UniProt P35548 130-214) (P35548 130-214): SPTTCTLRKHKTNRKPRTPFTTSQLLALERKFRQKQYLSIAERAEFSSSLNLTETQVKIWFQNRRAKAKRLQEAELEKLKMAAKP
Sequence of ALX1 (Homo sapiens, UniProt Q15699 118-204, L144R) (Q15699 118-204 L144R): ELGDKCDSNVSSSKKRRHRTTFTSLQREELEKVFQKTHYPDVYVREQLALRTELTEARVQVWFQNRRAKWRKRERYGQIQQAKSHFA
Sequence of PRRX1 (Homo sapiens, UniProt P54821 80-166, F113S) (P54821 80-166 F113S): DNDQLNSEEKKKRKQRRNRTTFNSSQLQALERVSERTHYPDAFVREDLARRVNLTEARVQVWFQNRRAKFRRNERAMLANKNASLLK
Sequence of HOXA4 (Homo sapiens, UniProt Q00056 201-287) (Q00056 201-287): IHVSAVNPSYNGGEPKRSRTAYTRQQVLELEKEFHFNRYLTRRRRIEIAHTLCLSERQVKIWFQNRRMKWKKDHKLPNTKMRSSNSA
Sequence of ALX4 (Homo sapiens, UniProt Q9H161 200-286) (Q9H161 200-286): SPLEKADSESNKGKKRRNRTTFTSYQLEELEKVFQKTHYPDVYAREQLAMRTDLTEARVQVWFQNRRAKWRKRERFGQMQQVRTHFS
Sequence of HOXA4 (Homo sapiens, UniProt Q00056 201-287, R217L) (Q00056 201-287 R217L): as the sequence (Q00056 201-287) above, with R17L counted along it
Sequence of HOXC10 (Homo sapiens, UniProt Q9NYD6 254-340) (Q9NYD6 254-340): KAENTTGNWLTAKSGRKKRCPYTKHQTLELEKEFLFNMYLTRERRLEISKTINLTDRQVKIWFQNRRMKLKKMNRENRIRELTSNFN
Sequence of MSX2 (Homo sapiens, UniProt P35548 130-214, F161Y) (P35548 130-214 F161Y): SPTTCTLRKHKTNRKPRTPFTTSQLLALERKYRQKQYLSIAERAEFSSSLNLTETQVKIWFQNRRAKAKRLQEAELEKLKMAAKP
Sequence of HOXA4 (Homo sapiens, UniProt Q00056 201-287, W262F) (Q00056 201-287 W262F): as the sequence (Q00056 201-287) above, with W62F counted along it
Sequence of HOXA4 (Homo sapiens, UniProt Q00056 201-287, W262R) (Q00056 201-287 W262R): as the sequence (Q00056 201-287) above, with W62R counted along it
Sequence of ALX4 (Homo sapiens, UniProt Q9H161 200-286, Q225E) (Q9H161 200-286 Q225E): as the sequence (Q9H161 200-286) above, with Q26E counted along it
Sequence of ALX1 (Homo sapiens, UniProt Q15699 118-204, L144V) (Q15699 118-204 L144V): as the sequence (Q15699 118-204 L144R) above, with R27V counted along it
Sequence of MSX2 (Homo sapiens, UniProt P35548 130-214, R199I) (P35548 130-214 R199I): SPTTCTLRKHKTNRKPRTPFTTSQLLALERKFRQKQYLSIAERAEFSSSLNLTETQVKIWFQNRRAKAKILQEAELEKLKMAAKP
Sequence of HOXC10 (Homo sapiens, UniProt Q9NYD6 254-340, K271E) (Q9NYD6 254-340 K271E): as the sequence (Q9NYD6 254-340) above, with K18E counted along it
Sequence of ALX1 (Homo sapiens, UniProt Q15699 118-204) (Q15699 118-204): as the sequence (Q15699 118-204 L144R) above, with R27L counted along it
Sequence of PRRX1 (Homo sapiens, UniProt P54821 80-166) (P54821 80-166): as the sequence (P54821 80-166 F113S) above, with S34F counted along it

On to CAGATTAG, for which the binding signal is 13.1 upbm affinity estimate (log intensity, higher = more binding, comparable within an allelic series) in the assay with CRX [1]; 10.6 upbm affinity estimate (log intensity, higher = more binding, comparable within an allelic series) in the assay with VENTX [2]; 10.7 upbm affinity estimate (log intensity, higher = more binding, comparable within an allelic series) with VENTX [3]; 13.1 upbm affinity estimate (log intensity, higher = more binding, comparable within an allelic series) with CRX [4]; 12.3 upbm affinity estimate (log intensity, higher = more binding, comparable within an allelic series) in the assay with PITX2; 12.6 upbm affinity estimate (log intensity, higher = more binding, comparable within an allelic series) in the assay with CRX [5].

As for AGGGGACC, the binding signal with CRX [1] was 8.1 upbm affinity estimate (log intensity, higher = more binding, comparable within an allelic series); in the assay with HOXC9 [6] it was 9.61 upbm affinity estimate (log intensity, higher = more binding, comparable within an allelic series); in the assay with ALX4 [7], 8.18 upbm affinity estimate (log intensity, higher = more binding, comparable within an allelic series); with ALX4 [8], 8.19 upbm affinity estimate (log intensity, higher = more binding, comparable within an allelic series); in the assay with CRX [4], 8.22 upbm affinity estimate (log intensity, higher = more binding, comparable within an allelic series); in the assay with HOXC9 [9], 9.69 upbm affinity estimate (log intensity, higher = more binding, comparable within an allelic series). For the same sequence, the binding signal with HOXC9 [10] is 9.54 upbm affinity estimate (log intensity, higher = more binding, comparable within an allelic series); in the assay with HOXC9 [11] it was 9.53 upbm affinity estimate (log intensity, higher = more binding, comparable within an allelic series); in the assay with CRX [5] it was 8.23 upbm affinity estimate (log intensity, higher = more binding, comparable within an allelic series).

On to CTGCTGGC, for which the binding signal with CRX [1] is 8.31 upbm affinity estimate (log intensity, higher = more binding, comparable within an allelic series); in the assay with VENTX [2], 7.75 upbm affinity estimate (log intensity, higher = more binding, comparable within an allelic series); with SIX6 [12], 8.86 upbm affinity estimate (log intensity, higher = more binding, comparable within an allelic series); in the assay with VENTX [13], 7.86 upbm affinity estimate (log intensity, higher = more binding, comparable within an allelic series); with SIX6 [14], 8.74 upbm affinity estimate (log intensity, higher = more binding, comparable within an allelic series); with HOXC10 [15], 9.92 upbm affinity estimate (log intensity, higher = more binding, comparable within an allelic series). In addition, the binding signal in the assay with SIX6 [16] was 8.87 upbm affinity estimate (log intensity, higher = more binding, comparable within an allelic series); with SIX6 [17], 8.81 upbm affinity estimate (log intensity, higher = more binding, comparable within an allelic series); with VENTX [3], 7.71 upbm affinity estimate (log intensity, higher = more binding, comparable within an allelic series); in the assay with SIX6 [18] it was 8.92 upbm affinity estimate (log intensity, higher = more binding, comparable within an allelic series); with SIX6 [19], 8.85 upbm affinity estimate (log intensity, higher = more binding, comparable within an allelic series); with SIX6 [20], 8.83 upbm affinity estimate (log intensity, higher = more binding, comparable within an allelic series). Further, the binding signal with SIX6 [21] is 8.91 upbm affinity estimate (log intensity, higher = more binding, comparable within an allelic series); with SIX6 [22], 8.84 upbm affinity estimate (log intensity, higher = more binding, comparable within an allelic series); with CRX [4] it was 8.3 upbm affinity estimate (log intensity, higher = more binding, comparable within an allelic series); with MSX2 [23], 9.25 upbm affinity estimate (log intensity, higher = more binding, comparable within an allelic series); with SIX6 [24], 8.81 upbm affinity estimate (log intensity, higher = more binding, comparable within an allelic series); with HOXC10 [25], 9.97 upbm affinity estimate (log intensity, higher = more binding, comparable within an allelic series). Also, the binding signal in the assay with MSX2 [26] was 9.22 upbm affinity estimate (log intensity, higher = more binding, comparable within an allelic series); with SIX6 [27] it was 8.93 upbm affinity estimate (log intensity, higher = more binding, comparable within an allelic series); in the assay with SIX6 [28] it was 8.83 upbm affinity estimate (log intensity, higher = more binding, comparable within an allelic series); with SIX6 [29], 8.82 upbm affinity estimate (log intensity, higher = more binding, comparable within an allelic series); with MSX2 [30], 9.31 upbm affinity estimate (log intensity, higher = more binding, comparable within an allelic series); with CRX [5] it was 8.2 upbm affinity estimate (log intensity, higher = more binding, comparable within an allelic series).

As to GACGCGTC, the binding signal with CRX [1] was 8.63 upbm affinity estimate (log intensity, higher = more binding, comparable within an allelic series); with HOXC9 [6] it was 9.76 upbm affinity estimate (log intensity, higher = more binding, comparable within an allelic series); with CRX [4] it was 8.54 upbm affinity estimate (log intensity, higher = more binding, comparable within an allelic series); in the assay with HOXC9 [9] it was 9.79 upbm affinity estimate (log intensity, higher = more binding, comparable within an allelic series); with ALX1 [31] it was 6.58 upbm affinity estimate (log intensity, higher = more binding, comparable within an allelic series); in the assay with HOXC9 [10], 9.46 upbm affinity estimate (log intensity, higher = more binding, comparable within an allelic series). Further, the binding signal with ALX1 [32] was 6.43 upbm affinity estimate (log intensity, higher = more binding, comparable within an allelic series); in the assay with HOXC9 [11], 9.62 upbm affinity estimate (log intensity, higher = more binding, comparable within an allelic series); in the assay with CRX [5] it was 8.22 upbm affinity estimate (log intensity, higher = more binding, comparable within an allelic series); with ALX1 [33], 6.73 upbm affinity estimate (log intensity, higher = more binding, comparable within an allelic series).

For GGGGACCC, the binding signal with CRX [1] was 8.16 upbm affinity estimate (log intensity, higher = more binding, comparable within an allelic series); with HOXC9 [6], 9.36 upbm affinity estimate (log intensity, higher = more binding, comparable within an allelic series); with NKX2-6, 9.43 upbm affinity estimate (log intensity, higher = more binding, comparable within an allelic series); with CRX [4] it was 8.31 upbm affinity estimate (log intensity, higher = more binding, comparable within an allelic series); in the assay with HOXC9 [9], 9.5 upbm affinity estimate (log intensity, higher = more binding, comparable within an allelic series); in the assay with PITX2, 7.78 upbm affinity estimate (log intensity, higher = more binding, comparable within an allelic series). Also, the binding signal with HOXC9 [10] was 9.41 upbm affinity estimate (log intensity, higher = more binding, comparable within an allelic series); in the assay with HOXC9 [11], 9.52 upbm affinity estimate (log intensity, higher = more binding, comparable within an allelic series); with CRX [5], 8.26 upbm affinity estimate (log intensity, higher = more binding, comparable within an allelic series).

With CCCGTCCC, the binding signal was 8.36 upbm affinity estimate (log intensity, higher = more binding, comparable within an allelic series) with CRX [1]; 9.79 upbm affinity estimate (log intensity, higher = more binding, comparable within an allelic series) with HOXA4 [34]; 9.36 upbm affinity estimate (log intensity, higher = more binding, comparable within an allelic series) with PRRX1 [35]; 9.77 upbm affinity estimate (log intensity, higher = more binding, comparable within an allelic series) with HOXA4 [36]; 8.37 upbm affinity estimate (log intensity, higher = more binding, comparable within an allelic series) with CRX [4]; 9.89 upbm affinity estimate (log intensity, higher = more binding, comparable within an allelic series) with HOXA4 [37]. Moreover, the binding signal with CRX [5] was 8.4 upbm affinity estimate (log intensity, higher = more binding, comparable within an allelic series); with HOXA4 [38], 9.95 upbm affinity estimate (log intensity, higher = more binding, comparable within an allelic series); in the assay with PRRX1 [39], 9.4 upbm affinity estimate (log intensity, higher = more binding, comparable within an allelic series).

In the case of CCCTGATC, the binding signal with CRX [1] was 10.2 upbm affinity estimate (log intensity, higher = more binding, comparable within an allelic series); with SIX6 [12], 10.2 upbm affinity estimate (log intensity, higher = more binding, comparable within an allelic series); with SIX6 [14], 9.63 upbm affinity estimate (log intensity, higher = more binding, comparable within an allelic series); with SIX6 [16] it was 10.2 upbm affinity estimate (log intensity, higher = more binding, comparable within an allelic series); with SIX6 [17], 9.31 upbm affinity estimate (log intensity, higher = more binding, comparable within an allelic series); with SIX6 [20] it was 9.69 upbm affinity estimate (log intensity, higher = more binding, comparable within an allelic series). Also, the binding signal with SIX6 [21] is 10.3 upbm affinity estimate (log intensity, higher = more binding, comparable within an allelic series); with SIX6 [22], 10.4 upbm affinity estimate (log intensity, higher = more binding, comparable within an allelic series); with CRX [4], 10 upbm affinity estimate (log intensity, higher = more binding, comparable within an allelic series); with SIX6 [28], 10.2 upbm affinity estimate (log intensity, higher = more binding, comparable within an allelic series).

The record behind these values is PMC11006913.
